Data as given in publication PMC10812921, “Transcriptional Coactivator BOB1 (OBF1, OCA-B) Modulates the Specificity of DNA Recognition by the POU-Domain Factors OCT1 and OCT2 in a Monomeric Configuration”.

The sequences below were run against POU1 (OCT1 POU domain);BOB1 (OBF1, OCA-B) (human;human, UniProt P14859;Q16633 260-458;1-256, |) (assay: EMSA-SELEX-seq; with BOB1 (ternary complex band); 20 mM Tris-HCl pH 7.6, 140 mM NaCl, 10% glycerol, 0.5 mM EDTA, 0.05% Triton X-100, 0.1 mg/mL BSA, 0.1 mg/mL poly(dI-dC), 5 mM DTT, room temperature, 20 min; high values mean tight binding). Conditions: protein: recombinant;recombinant; copies: 1;1; dsDNA, one strand shown.
How it was run: (§1)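 Tagged POU-domain proteins were expressed in E. coli BL21, purified under denaturing conditions and renatured. Then 30 ng was mixed with 300 ng of a PCR-amplified double-stranded random 35-nt library, with or without 28 ng coactivator protein, in 20 μL Tris–HCl pH 7.6 binding buffer for 20 min at RT. Complex bands were cut from native 6% PAGE, eluted and PCR-amplified over four rounds, then Illumina-sequenced. Binding preference is the percentage of sequenced 8-mers matching a motif pattern.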
With ACGACAAA the binding signal was 0.0222 % of ANNNNAAN 8-mers.
With AAAAAAAC the binding signal was 0.0784 % of ANNNNAAN 8-mers.
In the case of AGTCCAAA, the binding signal is reported as 0.0332 % of ANNNNAAN 8-mers.
AAATCAAT was tested, and the binding signal was 0.162 % of ANNNNAAN 8-mers.
In the case of ACGAAAAC, the binding signal is reported as 0.0289 % of ANNNNAAN 8-mers.
ACATGAAT was tested, and the binding signal was 0.0773 % of ANNNNAAN 8-mers.
AATCGAAC was tested, and the binding signal was 0.0347 % of ANNNNAAN 8-mers.
AGCCTAAA was tested, and the binding signal was 0.0191 % of ANNNNAAN 8-mers.
With AGCTTAAA the binding signal was 0.0258 % of ANNNNAAN 8-mers.
For AAATGAAG, the binding signal was 0.186 % of ANNNNAAN 8-mers.
For ACAGTAAG, the binding signal was 0.032 % of ANNNNAAN 8-mers.
In the case of AAGGTAAA, the binding signal is reported as 0.144 % of ANNNNAAN 8-mers.
With AGTTAAAA the binding signal was 0.0831 % of ANNNNAAN 8-mers.
AGACTAAG was tested, and the binding signal was 0.03 % of ANNNNAAN 8-mers.
For AGTCGAAC, the binding signal was 0.0199 % of ANNNNAAN 8-mers.
For AAGCCAAC, the binding signal was 0.0109 % of ANNNNAAN 8-mers.
For AAGTTAAC, the binding signal was 0.0355 % of ANNNNAAN 8-mers.
ATCTGAAC was tested, and the binding signal was 0.0258 % of ANNNNAAN 8-mers.
In the case of AGTAAAAT, the binding signal is reported as 0.236 % of ANNNNAAN 8-mers.
For ATCGAAAT, the binding signal was 0.0777 % of ANNNNAAN 8-mers.
For AATTCAAG, the binding signal was 0.0714 % of ANNNNAAN 8-mers.
With ACCAGAAG the binding signal was 0.018 % of ANNNNAAN 8-mers.
AACGTAAT was tested, and the binding signal was 0.0546 % of ANNNNAAN 8-mers.
ATATCAAA was tested, and the binding signal was 0.0823 % of ANNNNAAN 8-mers.
AAAGAAAC was tested, and the binding signal was 0.0433 % of ANNNNAAN 8-mers.
With ATACAAAA the binding signal was 0.195 % of ANNNNAAN 8-mers.
With AGGCCAAG the binding signal was 0.0312 % of ANNNNAAN 8-mers.
In the case of AATACAAC, the binding signal is reported as 0.0336 % of ANNNNAAN 8-mers.
For AAGTTAAT, the binding signal was 0.102 % of ANNNNAAN 8-mers.
For ACAGGAAC, the binding signal was 0.0222 % of ANNNNAAN 8-mers.
AAGTAAAG was tested, and the binding signal was 0.0687 % of ANNNNAAN 8-mers.
With AAGGGAAT the binding signal was 0.0765 % of ANNNNAAN 8-mers.
For ACCCAAAG, the binding signal was 0.0203 % of ANNNNAAN 8-mers.
With AACACAAC the binding signal was 0.014 % of ANNNNAAN 8-mers.
With ACAGCAAG the binding signal was 0.0164 % of ANNNNAAN 8-mers.
For ACGTTAAC, the binding signal was 0.0234 % of ANNNNAAN 8-mers.
ACGTTAAA was tested, and the binding signal was 0.0371 % of ANNNNAAN 8-mers.
AGCTCAAG was tested, and the binding signal was 0.0187 % of ANNNNAAN 8-mers.
With AAAGAAAA the binding signal was 0.132 % of ANNNNAAN 8-mers.

The sequences below were run against T1, POU2 (OCT2 POU domain);BOB1 (OBF1, OCA-B) (human;human, UniProt P09086;Q16633 175-386;1-256, |) in the same assay as above. Conditions: protein: recombinant;recombinant; copies: 1;1; dsDNA, one strand shown.
T1 sequence 1: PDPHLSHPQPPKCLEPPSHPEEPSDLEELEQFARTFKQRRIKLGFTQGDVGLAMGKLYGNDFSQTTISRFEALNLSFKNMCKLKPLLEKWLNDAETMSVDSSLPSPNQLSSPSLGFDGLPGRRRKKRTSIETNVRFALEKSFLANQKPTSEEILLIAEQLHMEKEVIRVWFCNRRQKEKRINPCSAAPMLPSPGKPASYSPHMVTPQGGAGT
T1 sequence 2: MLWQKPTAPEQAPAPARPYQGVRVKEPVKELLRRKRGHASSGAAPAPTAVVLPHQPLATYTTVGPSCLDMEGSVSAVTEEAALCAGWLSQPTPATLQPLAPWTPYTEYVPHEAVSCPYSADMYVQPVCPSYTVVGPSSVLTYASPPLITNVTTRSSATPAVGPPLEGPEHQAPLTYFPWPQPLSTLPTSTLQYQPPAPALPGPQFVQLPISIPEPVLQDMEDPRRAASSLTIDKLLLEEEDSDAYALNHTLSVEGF
How it was run: as §1
In the case of ACGACAAA, the binding signal is reported as 0.0256 % of ANNNNAAN 8-mers.
With AAAAAAAC the binding signal was 0.0512 % of ANNNNAAN 8-mers.
For AGTCCAAA, the binding signal was 0.0281 % of ANNNNAAN 8-mers.
AAATCAAT was tested, and the binding signal was 0.148 % of ANNNNAAN 8-mers.
With ACGAAAAC the binding signal was 0.0264 % of ANNNNAAN 8-mers.
ACATGAAT was tested, and the binding signal was 0.0925 % of ANNNNAAN 8-mers.
AATCGAAC was tested, and the binding signal was 0.0512 % of ANNNNAAN 8-mers.
For AGCCTAAA, the binding signal was 0.0206 % of ANNNNAAN 8-mers.
In the case of AGCTTAAA, the binding signal is reported as 0.0421 % of ANNNNAAN 8-mers.
With AAATGAAG the binding signal was 0.2 % of ANNNNAAN 8-mers.
In the case of ACAGTAAG, the binding signal is reported as 0.0272 % of ANNNNAAN 8-mers.
With AAGGTAAA the binding signal was 0.0933 % of ANNNNAAN 8-mers.
With AGTTAAAA the binding signal was 0.0537 % of ANNNNAAN 8-mers.
With AGACTAAG the binding signal was 0.0314 % of ANNNNAAN 8-mers.
In the case of AGTCGAAC, the binding signal is reported as 0.0239 % of ANNNNAAN 8-mers.
AAGCCAAC was tested, and the binding signal was 0.0107 % of ANNNNAAN 8-mers.
With AAGTTAAC the binding signal was 0.0355 % of ANNNNAAN 8-mers.
For ATCTGAAC, the binding signal was 0.0429 % of ANNNNAAN 8-mers.
With AGTAAAAT the binding signal was 0.148 % of ANNNNAAN 8-mers.
In the case of ATCGAAAT, the binding signal is reported as 0.0512 % of ANNNNAAN 8-mers.
For AATTCAAG, the binding signal was 0.0817 % of ANNNNAAN 8-mers.
ACCAGAAG was tested, and the binding signal was 0.0215 % of ANNNNAAN 8-mers.
For AACGTAAT, the binding signal was 0.071 % of ANNNNAAN 8-mers.
For ATATCAAA, the binding signal was 0.0726 % of ANNNNAAN 8-mers.
AAAGAAAC was tested, and the binding signal was 0.0371 % of ANNNNAAN 8-mers.
ATACAAAA was tested, and the binding signal was 0.105 % of ANNNNAAN 8-mers.
With AGGCCAAG the binding signal was 0.0264 % of ANNNNAAN 8-mers.
With AATACAAC the binding signal was 0.0545 % of ANNNNAAN 8-mers.
With AAGTTAAT the binding signal was 0.102 % of ANNNNAAN 8-mers.
For ACAGGAAC, the binding signal was 0.0239 % of ANNNNAAN 8-mers.
In the case of AAGTAAAG, the binding signal is reported as 0.0545 % of ANNNNAAN 8-mers.
In the case of AAGGGAAT, the binding signal is reported as 0.0908 % of ANNNNAAN 8-mers.
For ACCCAAAG, the binding signal was 0.0206 % of ANNNNAAN 8-mers.
With AACACAAC the binding signal was 0.0272 % of ANNNNAAN 8-mers.
With ACAGCAAG the binding signal was 0.014 % of ANNNNAAN 8-mers.
For ACGTTAAC, the binding signal was 0.0289 % of ANNNNAAN 8-mers.
With ACGTTAAA the binding signal was 0.0421 % of ANNNNAAN 8-mers.
With AGCTCAAG the binding signal was 0.0206 % of ANNNNAAN 8-mers.
With AAAGAAAA the binding signal was 0.0693 % of ANNNNAAN 8-mers.
